Results taken from PubChem BioAssay (Tox21).
Inconclusive results are not listed. Where a call stands in place of a potency, no number is given. Unmarked numbers belong to inactive results. The source made the active and inactive calls. Calls come from the whole dose curve; as a rule, active = well fitted cell-killing curve with a large enough effect in the repeat runs; inconclusive = weak or mixed curves, or effect the other way; inactive = flat fitted curve, though single readings scatter.

Assay: qHTS assay to identify small molecule antagonists of the estrogen receptor alpha (ER-alpha) signaling pathway using the BG1 cell line in the presence of 0.1 nM 17-beta-estradiol - cell viability counter screen (AID 1259241); note: nearly all actives have a fitted effect of over 40% in size
Conditions: VM7Luc4E2 (BG1) viability, CellTiter-Fluor protease, 22 h, 0.1 nM estradiol agonist added; series mostly up to 92.4 µM
Source text: National Center for Advancing Translational Sciences [NCATS]
NIH Chemical Genomics Center [NCGC]
U.S. Environmental Protection Agency [EPA]
National Institutes of Environmental Health Sciences [NIEHS]
National Toxicology Program [NTP]
U.S. Food and Drug Administration [FDA]
Estrogen receptor (ER), a member of the nuclear hormone receptor plays an important role in development, metabolic homeostasis and reproduction. Two subtypes of ER, ER-alpha and ER-beta, have similar expression patterns with some uniqueness in both types. Endocrine disrupting chemicals (EDCs) and their interactions with steroid hormone receptors like ER causes disruption of normal endocrine function. Therefore, it is important to understand the effect of environmental chemicals in ER signaling pathway. For identifying ER antagonists, VM7Luc4E2 cell line was used to screen against Tox21 compound libraries.
VM7Luc4E2 cell line (provided by Denison MS, University of California) endogenously express full-length ER-alpha and is stably transfected with a plasmid containing four estrogen responsive elements (ERE) upstream of a luciferase reporter gene. The current screening for identification of ER-alpha inhibitors against Tox21 compound libraries used lower concentration (0.1 nM) of 17beta-Estradiol as a stimulator. The cytotoxicity of the Tox21 compound libraries against VM7Luc4E2 cell line was tested by measuring live-cell protease activity using CellTiter-Fluor assay in the same wells.
Tox21 Assay Protocol Summary:
VM7Luc4E2 cells were cultured in phenol red free assay medium containing 10% charcoal stripped FBS for 5 days prior to the assay. The cells were dispensed at 4,000 cells/well in 4 uL of assay medium into white wall/solid-bottom 1536-well plates (Corning Life Sciences, Corning, NY) using a Multidrop Combi (ThermoFisher Scientific, Waltham, MA) dispenser. After the assay plates were incubated at 37C and 5% CO2 for 24 hr, 23 nL of compounds dissolved in DMSO, positive controls or DMSO only was transferred to the assay plates by a Pintool station (Kalypsys, San Diego, CA). The transfer of compounds was followed by the addition of 1 uL of 0.1 nM (final concentration) agonist (17beta-Estradiol)/assay medium using a Flying Reagent Dispenser (FRD, Aurora Discovery, San Diego, CA). The plates were incubated at 37C and 5% CO2 for 22 hr. For cytotoxicity assay, 1 uL of CellTiter-Fluor reagent (Promega Corporation, Madison, WI) was added to each well using the FRD and after 30 min incubation at 37C and 5% CO2, The fluorescence intensity was measured using ViewLux plate reader (PerkinElmer, Shelton, CT).

Q: Which Potency does the source give for `Clc1nc2ccccc2nc1Cl` here?
A: inactive

Q: With `CCc1ccc2c(c1)C(=O)c1ccccc1C2=O` as the compound, how does the Potency read?
A: inactive

Q: Which Potency does the source give for `CO[C@@H]1COCC[C@@H]1N[C@@H]1CC[C@@](C(=O)N2CCc3ncc(C(F)(F)F)cc3C2)(C(C)C)C1` here?
A: inactive

Q: Which Potency does the source give for `NC(=O)c1cc[n+](CC2=C(C(=O)[O-])N3C(=O)[C@@H](NC(=O)Cc4cccs4)[C@H]3SC2)cc1` here?
A: inactive

Q: For `CNc1ccccc1`, which Potency is on record?
A: inactive

Q: With `CC1(C)C(=O)NC(=O)N1CO` as the compound, how does the Potency read?
A: inactive

Q: With `CC1=CC(=C(c2ccc(N)cc2)c2ccc(N)cc2)C=CC1=N` as the compound, how does the activity change, negative = cytotoxicity read?
A: -17.9% [at 8.39 µM]

Q: Which Potency does the source give for `Cc1cc(SC2=C(O)C[C@@](CCc3ccc(N)cc3)(C(C)C)OC2=O)c(C(C)(C)C)cc1CO` here?
A: inactive

Q: With `CCC(C)C1N=C(C)C(C)S1` (stereo not given) as the compound, how does the Potency read?
A: inactive

Q: With `Cc1ccc2ccccc2c1[N+](=O)[O-]` as the compound, how does the Potency read?
A: inactive

Q: For `C(/C=C/C=C/Nc1ccccc1)=Nc1ccccc1`, which Potency is on record?
A: inactive

Q: With `C[C@H](CN1CCCC1)C(=O)c1ccc(C(F)(F)F)cc1` as the compound, how does the Potency read?
A: inactive

Q: Which Potency does the source give for `COC(=O)/C=C/C(C)=C\C=C\C(C)=C\C=C\C=C(C)\C=C\C=C(C)\C=C\C(=O)O` here?
A: inactive

Q: With `O=C(NC1CCN(CCc2c[nH]c3ccccc23)CC1)c1ccccc1` as the compound, how does the Potency read?
A: inactive

Q: With `Nc1ccc(C(=O)Oc2ccccc2)c(O)c1` as the compound, how does the Potency read?
A: inactive

Q: With `CCCN(C1CCN(C(=O)C2CCNCC2)CC1)[C@@H]1CCc2ccc(OC)cc2C1` as the compound, how does the Potency read?
A: inactive

Q: For `O=C1OC(=O)C2CC=CCC12` (stereo not given), which Potency is on record?
A: inactive

Q: For `CC(C)C/C=C(\C=O)c1ccccc1`, which Potency is on record?
A: inactive

Q: For `CCCCCCCCNC`, which Potency is on record?
A: inactive

Q: For `CCN(CC)CC(=O)OCC(=O)[C@@]1(O)CC[C@H]2[C@@H]3CCC4=CC(=O)CC[C@]4(C)[C@H]3[C@@H](O)C[C@@]21C`, which Potency is on record?
A: inactive

Q: With `CCC(=O)O[C@]1(C(=O)COC)[C@@H](C)C[C@H]2[C@@H]3CCC4=CC(=O)C=C[C@]4(C)C3(F)[C@@H](O)C[C@@]21C` (stereo not given in full) as the compound, how does the Potency read?
A: inactive

Q: For `CC[C@H](NC(C)C)[C@H](O)c1ccc(O)c2[nH]c(=O)ccc12`, which Potency is on record?
A: inactive

Q: With `N#CCCCC(C#N)CCC#N` (stereo not given) as the compound, how does the Potency read?
A: inactive

Q: With `C=CC(=O)NC(C)(C)C` as the compound, how does the Potency read?
A: inactive

Q: Which Potency does the source give for `CC(COc1ccccc1)NC(C)C(O)c1ccc(O)cc1` (stereo not given) here?
A: inactive

Q: With `SCCOCCOCCS` as the compound, how does the Potency read?
A: inactive

Q: With `Sc1nc(S)nc(S)n1` as the compound, how does the Potency read?
A: inactive

Q: Which Potency does the source give for `O=C(OCCN1CCOCC1)c1cccnc1Nc1cccc(C(F)(F)F)c1` here?
A: inactive

Q: For `O=C(O)c1ccc(O)c(O)c1`, which Potency is on record?
A: inactive

Q: For `Clc1cccc(C(c2ccc3nc[nH]c3c2)n2ccnc2)c1` (stereo not given), which Potency is on record?
A: inactive

Q: For `N#Cc1ccc(CC(=O)c2cccc(C(F)(F)F)c2)cc1`, which Potency is on record?
A: inactive

Q: With `C/C(=C(\CCO)SS/C(CCO)=C(\C)N(C=O)Cc1cnc(C)nc1N)N(C=O)Cc1cnc(C)nc1N` as the compound, how does the Potency read?
A: inactive

Q: With `O=C(Nc1ccc2c(c1)Cc1ccccc1-2)C(F)(F)F` as the compound, how does the Potency read?
A: inactive

Q: For `CC(C)CCCCCCCOC(=O)c1ccc(C(=O)OCCCCCCCC(C)C)c(C(=O)OCCCCCCCC(C)C)c1`, which Potency is on record?
A: inactive

Q: With `OCCOc1cccc(OCCO)c1` as the compound, how does the Potency read?
A: inactive

Q: Which Potency does the source give for `CCOC(C)OCC` here?
A: inactive

Q: Which Potency does the source give for `C=C[Si](OCC)(OCC)OCC` here?
A: inactive

Q: With `CCCc1nc(C)c2c(=O)[nH]c(-c3cc(S(=O)(=O)N4CCN(CC)CC4)ccc3OCC)nn12` as the compound, how does the Potency read?
A: inactive

Q: For `COc1ccc(CN(CCN(C)C)c2ncccn2)cc1`, which Potency is on record?
A: inactive

Q: With `Cc1cc(C)n(CO)n1` as the compound, how does the Potency read?
A: inactive
